Results: the supplement of paper PMC10849652
Of roughly 7,900 targets only a part is listed; those with a hit were picked by preference. About 0.6% of all pairs of compound and target were hits. Values without a mark were called inactive.

Experiments:
Assay in all cases: log2 fold change, soluble protein after heating vs DMSO (PISA); higher = thermal stabilisation; K562 cells, 10 uM, 30 min; active = over 0.2 and 3.5 SD of the protein, either way, in both replicates (recomputed)
[1] = compound: CC[C@@H]1C(=O)N(C)c2cnc(Nc3ccc(C(=O)NC4CCN(C)CC4)cc3OC)nc2N1C1CCCC1
Procedure, shortened: (§1)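 K562 cells at 2×10^6 cells/mL were treated with 10 μM compound for 30 min. Aliquots were heated for 3 min across 48°C-58°C, pooled, and extracted in PBS with 0.5% NP-40 at 4°C; soluble protein was the supernatant after 21,000xg for 90 min. Soluble protein was quantified by TMTpro 16plex LC-MS/MS with channel sums equalised, and reported as log2 fold change in thermal stability against DMSO controls, with values from duplicates.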

volasertib = compound: CC[C@@H]1C(=O)N(C)c2cnc(Nc3ccc(C(=O)N[C@H]4CC[C@H](N5CCN(CC6CC6)CC5)CC4)cc3OC)nc2N1C(C)C [volasertib]
Procedure, shortened: as §1

[2] = compound: CC[C@H](C)N1C=C(C2=C(C=C(C=C21)C3=CN=C(C=C3)N4CCNCC4)C(=O)NCC5=C(C=C(NC5=O)C)C)C
Procedure, shortened: as §1

epoxomicin = compound: CC[C@H](C)[C@@H](C(=O)N[C@@H]([C@@H](C)O)C(=O)N[C@@H](CC(C)C)C(=O)[C@]1(CO1)C)NC(=O)[C@H]([C@@H](C)CC)N(C)C(=O)C [epoxomicin]
Procedure, shortened: as §1

[3] = compound: CCn1c(C(=O)N(C2CC2)C2CC2)cc2c3c(ncn3C)c(Nc3cc(C)n(C)n3)nc21
Procedure, shortened: as §1

[4] = compound: CCn1cc(-c2ccnc3[nH]c(-c4cccc(CN(C)C)c4)cc23)c(-c2ccc(NC(=O)N(C)C)cc2)n1
Procedure, shortened: as §1

[5] = compound: CN(C)CC(=O)Nc1ccc2[nH]c(=O)c3ccccc3c2c1
Procedure, shortened: as §1

rosiglitazone = compound: CN(CCOC1=CC=C(C=C1)C[C@H]2C(=O)NC(=O)S2)C3=CC=CC=N3 (racemic) [rosiglitazone]
Procedure, shortened: as §1

[6] = compound: CN1CCC(CNc2ccc3ncc(-c4cccc(OC(F)(F)F)c4)n3n2)CC1
Procedure, shortened: as §1

sotrastaurin = compound: CN1CCN(c2nc(C3=C(c4c[nH]c5ccccc45)C(=O)NC3=O)c3ccccc3n2)CC1 [sotrastaurin]
Procedure, shortened: as §1

Tubastatin A = compound: CN1CCc2c(c3ccccc3n2Cc2ccc(C(=O)NO)cc2)C1 [Tubastatin A]
Procedure, shortened: as §1

[7] = compound: CNC(=O)C1=CC=CC=C1NC2=NC(=NC=C2Cl)NC3=C(C=C(C=C3)N4CCOCC4)OC
Procedure, shortened: as §1

defactinib = compound: CNC(=O)c1ccc(Nc2ncc(C(F)(F)F)c(NCc3nccnc3N(C)S(C)(=O)=O)n2)cc1 [defactinib]
Procedure, shortened: as §1

rucaparib = compound: CNCc1ccc(-c2[nH]c3cc(F)cc4c3c2CCNC4=O)cc1 [rucaparib]
Procedure, shortened: as §1

encorafenib = compound: COC(=O)N[C@@H](C)CNc1nccc(-c2cn(C(C)C)nc2-c2cc(Cl)cc(NS(C)(=O)=O)c2F)n1 [encorafenib]
Procedure, shortened: as §1

[8] = compound: COC(=O)[C@H](CCSC)NC(=O)C1=C(C=C(C=C1)NC[C@H](CS)N)C2=CC=CC=C2
Procedure, shortened: as §1

alvocidib = compound: CN1CC[C@H](c2c(O)cc(O)c3c(=O)cc(-c4ccccc4Cl)oc23)[C@H](O)C1 [alvocidib]
Procedure, shortened: as §1

[9] = compound: CN1C2=C(C3=C1C(=O)N(N=C3)CC4=CC(=CC=C4)N)SC(=C2)S(=O)C
Procedure, shortened: as §1

saracatinib = compound: CN1CCN(CCOc2cc(OC3CCOCC3)c3c(Nc4c(Cl)ccc5c4OCO5)ncnc3c2)CC1 [saracatinib]
Procedure, shortened: as §1

[10] = compound: CNc1nc(-c2ccc3c(N)n[nH]c3c2)cc(N2C[C@@H](C(=O)NC3CCCCC3)CC[C@H]2C)n1
Procedure, shortened: as §1

Chain of UniProt Q16539 (Q16539 whole entry, looked up): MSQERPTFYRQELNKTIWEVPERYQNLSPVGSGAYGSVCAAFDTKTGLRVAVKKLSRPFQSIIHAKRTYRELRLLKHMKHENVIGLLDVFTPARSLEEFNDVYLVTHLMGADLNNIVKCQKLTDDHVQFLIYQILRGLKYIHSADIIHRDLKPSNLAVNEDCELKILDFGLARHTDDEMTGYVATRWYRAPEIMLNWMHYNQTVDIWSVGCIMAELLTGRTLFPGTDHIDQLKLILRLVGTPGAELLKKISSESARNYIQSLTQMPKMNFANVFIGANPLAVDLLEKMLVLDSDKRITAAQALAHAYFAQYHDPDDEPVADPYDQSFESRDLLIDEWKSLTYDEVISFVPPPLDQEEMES
Chain of UniProt Q2M2Z5 (Q2M2Z5 whole entry, looked up): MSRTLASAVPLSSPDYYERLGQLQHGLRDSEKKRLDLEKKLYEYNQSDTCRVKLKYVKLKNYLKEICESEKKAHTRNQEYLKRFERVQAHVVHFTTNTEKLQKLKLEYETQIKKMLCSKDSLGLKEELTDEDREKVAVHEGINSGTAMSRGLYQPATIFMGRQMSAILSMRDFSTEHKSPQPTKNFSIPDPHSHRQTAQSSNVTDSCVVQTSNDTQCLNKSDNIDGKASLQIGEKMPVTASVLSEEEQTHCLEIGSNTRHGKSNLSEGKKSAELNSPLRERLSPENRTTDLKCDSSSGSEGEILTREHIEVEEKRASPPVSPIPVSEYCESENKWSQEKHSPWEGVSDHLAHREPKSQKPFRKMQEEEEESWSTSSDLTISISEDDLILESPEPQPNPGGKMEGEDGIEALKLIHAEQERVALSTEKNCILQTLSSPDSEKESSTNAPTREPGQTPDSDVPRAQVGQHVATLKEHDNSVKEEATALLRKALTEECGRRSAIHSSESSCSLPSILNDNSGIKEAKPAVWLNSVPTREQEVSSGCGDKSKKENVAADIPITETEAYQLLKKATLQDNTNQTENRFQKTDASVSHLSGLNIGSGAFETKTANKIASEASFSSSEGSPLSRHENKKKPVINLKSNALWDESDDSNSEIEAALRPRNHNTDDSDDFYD
Chain of UniProt Q9BQD3 (Q9BQD3 whole entry, looked up): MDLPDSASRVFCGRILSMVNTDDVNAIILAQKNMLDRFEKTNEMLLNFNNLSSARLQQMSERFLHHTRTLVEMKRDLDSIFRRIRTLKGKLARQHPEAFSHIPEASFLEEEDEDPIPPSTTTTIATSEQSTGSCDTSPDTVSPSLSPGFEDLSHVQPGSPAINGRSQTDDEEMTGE
Chain of UniProt P28290 (P28290 whole entry, looked up): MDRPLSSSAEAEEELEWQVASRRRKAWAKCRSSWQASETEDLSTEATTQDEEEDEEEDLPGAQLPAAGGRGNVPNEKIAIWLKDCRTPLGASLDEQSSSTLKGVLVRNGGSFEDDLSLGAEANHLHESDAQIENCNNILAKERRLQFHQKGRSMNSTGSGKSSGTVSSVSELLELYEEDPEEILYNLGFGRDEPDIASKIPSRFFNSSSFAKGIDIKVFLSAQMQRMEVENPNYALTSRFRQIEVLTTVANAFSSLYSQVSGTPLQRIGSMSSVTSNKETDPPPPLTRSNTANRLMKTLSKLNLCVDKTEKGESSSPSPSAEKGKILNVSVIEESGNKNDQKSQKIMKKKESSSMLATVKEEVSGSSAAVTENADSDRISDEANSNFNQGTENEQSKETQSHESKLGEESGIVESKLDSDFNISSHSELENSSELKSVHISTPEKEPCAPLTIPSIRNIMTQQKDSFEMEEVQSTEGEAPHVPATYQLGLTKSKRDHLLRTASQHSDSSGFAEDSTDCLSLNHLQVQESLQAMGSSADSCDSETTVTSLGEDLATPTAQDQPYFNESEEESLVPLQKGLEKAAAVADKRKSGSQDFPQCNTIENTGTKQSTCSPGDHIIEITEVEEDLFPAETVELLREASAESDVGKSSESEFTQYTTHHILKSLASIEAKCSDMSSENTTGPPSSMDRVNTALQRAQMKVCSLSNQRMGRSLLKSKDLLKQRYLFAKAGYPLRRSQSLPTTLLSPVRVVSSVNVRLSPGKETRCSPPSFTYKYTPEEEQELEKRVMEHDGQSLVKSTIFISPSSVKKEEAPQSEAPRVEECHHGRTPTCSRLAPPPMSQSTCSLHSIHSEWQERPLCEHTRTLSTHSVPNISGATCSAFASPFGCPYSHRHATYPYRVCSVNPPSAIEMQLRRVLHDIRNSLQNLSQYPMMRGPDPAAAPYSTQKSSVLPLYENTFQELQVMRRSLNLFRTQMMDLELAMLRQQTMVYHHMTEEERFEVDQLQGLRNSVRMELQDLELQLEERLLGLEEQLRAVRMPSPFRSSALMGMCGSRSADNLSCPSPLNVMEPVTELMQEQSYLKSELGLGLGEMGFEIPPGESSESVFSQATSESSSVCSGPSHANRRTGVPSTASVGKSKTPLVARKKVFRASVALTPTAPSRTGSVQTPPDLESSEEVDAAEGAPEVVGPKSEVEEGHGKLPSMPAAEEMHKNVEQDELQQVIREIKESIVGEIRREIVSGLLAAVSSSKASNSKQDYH
Chain of UniProt Q9H6K1 (Q9H6K1 whole entry, looked up): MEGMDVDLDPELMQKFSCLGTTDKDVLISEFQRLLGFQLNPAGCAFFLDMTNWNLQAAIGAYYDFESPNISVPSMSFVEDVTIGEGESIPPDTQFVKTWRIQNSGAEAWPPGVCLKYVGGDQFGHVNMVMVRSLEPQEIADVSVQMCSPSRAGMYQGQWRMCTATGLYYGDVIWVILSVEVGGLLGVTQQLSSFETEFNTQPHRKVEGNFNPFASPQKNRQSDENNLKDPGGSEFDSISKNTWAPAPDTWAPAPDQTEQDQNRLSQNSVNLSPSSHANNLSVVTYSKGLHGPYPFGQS
Chain of UniProt Q96GX5 (Q96GX5 whole entry, looked up): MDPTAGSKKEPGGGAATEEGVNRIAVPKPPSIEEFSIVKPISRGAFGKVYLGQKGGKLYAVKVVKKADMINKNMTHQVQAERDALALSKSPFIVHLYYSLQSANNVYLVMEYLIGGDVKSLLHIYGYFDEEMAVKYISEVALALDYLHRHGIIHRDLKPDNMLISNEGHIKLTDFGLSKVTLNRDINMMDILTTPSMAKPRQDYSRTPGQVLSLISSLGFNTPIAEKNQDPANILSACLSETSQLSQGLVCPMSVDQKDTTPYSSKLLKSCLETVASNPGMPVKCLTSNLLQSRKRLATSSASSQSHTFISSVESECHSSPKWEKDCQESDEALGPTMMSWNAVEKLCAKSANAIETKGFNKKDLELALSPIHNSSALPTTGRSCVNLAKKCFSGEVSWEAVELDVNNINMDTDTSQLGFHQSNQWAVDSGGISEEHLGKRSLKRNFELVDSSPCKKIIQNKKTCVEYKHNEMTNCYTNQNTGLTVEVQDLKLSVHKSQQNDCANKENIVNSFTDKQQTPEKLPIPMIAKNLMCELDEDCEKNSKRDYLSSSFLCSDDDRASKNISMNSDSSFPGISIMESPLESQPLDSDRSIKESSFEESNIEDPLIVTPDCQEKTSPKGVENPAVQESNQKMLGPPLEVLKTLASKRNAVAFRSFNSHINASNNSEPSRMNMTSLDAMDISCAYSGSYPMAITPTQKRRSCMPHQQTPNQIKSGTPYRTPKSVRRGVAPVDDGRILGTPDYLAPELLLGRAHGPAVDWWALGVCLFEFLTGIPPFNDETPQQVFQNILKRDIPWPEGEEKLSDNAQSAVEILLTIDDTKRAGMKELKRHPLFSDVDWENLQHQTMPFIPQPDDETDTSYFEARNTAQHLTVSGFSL
Chain of UniProt Q71SY5 (Q71SY5 whole entry, looked up): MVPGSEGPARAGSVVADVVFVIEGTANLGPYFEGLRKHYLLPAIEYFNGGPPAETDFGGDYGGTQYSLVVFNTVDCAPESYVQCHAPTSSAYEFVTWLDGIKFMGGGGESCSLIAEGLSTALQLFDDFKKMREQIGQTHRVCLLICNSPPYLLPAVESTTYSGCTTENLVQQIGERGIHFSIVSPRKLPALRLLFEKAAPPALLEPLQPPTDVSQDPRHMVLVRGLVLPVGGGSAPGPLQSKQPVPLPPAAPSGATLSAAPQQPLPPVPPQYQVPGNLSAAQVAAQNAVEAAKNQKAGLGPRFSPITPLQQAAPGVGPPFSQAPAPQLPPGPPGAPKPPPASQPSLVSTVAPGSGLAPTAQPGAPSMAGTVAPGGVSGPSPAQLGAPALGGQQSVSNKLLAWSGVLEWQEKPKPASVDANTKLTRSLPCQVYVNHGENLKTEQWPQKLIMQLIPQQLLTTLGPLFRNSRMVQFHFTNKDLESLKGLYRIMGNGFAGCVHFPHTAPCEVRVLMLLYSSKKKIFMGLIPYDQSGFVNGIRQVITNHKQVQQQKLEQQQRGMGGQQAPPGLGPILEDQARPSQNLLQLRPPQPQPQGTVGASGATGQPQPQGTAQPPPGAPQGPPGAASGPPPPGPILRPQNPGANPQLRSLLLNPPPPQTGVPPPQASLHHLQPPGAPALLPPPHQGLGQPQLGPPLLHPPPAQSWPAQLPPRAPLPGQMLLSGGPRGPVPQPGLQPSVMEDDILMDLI
Chain of UniProt Q9NVC6 (Q9NVC6 whole entry, looked up): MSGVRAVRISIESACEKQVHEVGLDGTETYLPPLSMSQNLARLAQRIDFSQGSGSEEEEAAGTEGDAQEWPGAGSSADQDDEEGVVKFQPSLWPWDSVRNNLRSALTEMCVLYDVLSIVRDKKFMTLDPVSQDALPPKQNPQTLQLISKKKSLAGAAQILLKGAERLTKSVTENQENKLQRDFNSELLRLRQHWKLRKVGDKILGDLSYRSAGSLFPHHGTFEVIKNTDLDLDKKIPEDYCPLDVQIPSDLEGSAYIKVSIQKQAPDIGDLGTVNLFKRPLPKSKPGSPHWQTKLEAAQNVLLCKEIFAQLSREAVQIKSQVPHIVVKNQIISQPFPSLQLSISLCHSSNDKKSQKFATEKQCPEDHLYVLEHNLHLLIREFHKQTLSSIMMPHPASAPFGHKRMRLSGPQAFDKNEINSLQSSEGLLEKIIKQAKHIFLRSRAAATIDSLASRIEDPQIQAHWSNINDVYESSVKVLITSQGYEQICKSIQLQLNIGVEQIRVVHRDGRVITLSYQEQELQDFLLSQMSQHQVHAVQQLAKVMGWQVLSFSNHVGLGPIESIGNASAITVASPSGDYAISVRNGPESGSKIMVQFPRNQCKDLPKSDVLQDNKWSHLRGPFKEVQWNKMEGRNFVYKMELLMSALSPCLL

Target	log2 fold change [1]	log2 fold change (volasertib)	log2 fold change [2]	log2 fold change (epoxomicin)	log2 fold change [3]	log2 fold change [4]	log2 fold change [5]	log2 fold change (rosiglitazone)	log2 fold change [6]	log2 fold change (sotrastaurin)	log2 fold change (Tubastatin A)	log2 fold change [7]	log2 fold change (defactinib)	log2 fold change (rucaparib)	log2 fold change (encorafenib)	log2 fold change [8]	log2 fold change (alvocidib)	log2 fold change [9]	log2 fold change (saracatinib)	log2 fold change [10]
MCM10 (UniProt Q7L590)	-0.074	0	-0.034	0.148	0.069	-0.037	-0.023	-0.164	0.096	-0.09	-0.017	0.014	0.018	-0.021	-0.049	-0.007	–	–	–	–
KIZ (UniProt Q2M2Z5)	0.104	0.262	–	–	–	-0.202	–	–	-0.399	–	–	–	–	-0.027	-0.038	–	-0.076	–	–	–
ITM2B (UniProt Q9Y287)	-0.022	0.182	-0.112	0.028	0.001	–	-0.036	0.057	–	0.123	0.143	0.06	-0.007	0.007	0.098	-0.096	-0.053	-0.197	-0.181	0.091
MARK2 (UniProt E9PC69)	0.044	-0.469	0.086	0.023	-0.137	–	-0.028	-0.014	–	-0.555	0.278	-1.12 (active)	-0.07	0.187	0.144	-0.028	-0.007	0.187	-0.103	0.037
LRFN1 (UniProt Q9P244)	-0.015	0.033	–	-0.125	0.07	–	0.134	0.006	–	-0.08	-0.006	-0.24	-0.048	0.062	-0.227	-0.069	-0.44 (active)	0.069	0.053	-0.028
MASTL (UniProt Q96GX5)	-0.02	–	0.045	0.113	-0.048	–	-0.143	-0.006	–	-0.12	–	0.054	0.037	-0.17	0.083	0.079	-0.061	0.081	0.107	-0.055
ILF3 (UniProt Q12906)	0.222	–	0.144	0.004	–	–	–	-0.082	–	0.009	–	–	–	0.384	0.081	–	–	–	–	–
MFSD8 (UniProt Q8NHS3)	-0.016	0.032	–	-0.021	0.001	-0.012	-0.061	-0.139	0.127	–	0.023	-0.003	-0.008	0.039	0.012	0.003	-0.044	0.046	0.078	-0.053
KXD1 (UniProt Q9BQD3)	-0.154	-0.035	–	-0.077	-0.033	0.041	0.062	0.047	-0.096	–	-0.01	0.008	-0.03	-0.051	0.018	0.017	-0.105	0.011	-0.097	-0.07
MARCHF3 (UniProt Q86UD3)	0.116	0.011	0.018	0.036	–	–	–	0.093	–	-0.055	–	–	–	0	0.097	–	–	–	–	–
MAPK14 (UniProt Q16539)	-0.065	-0.516	-0.067	–	0.088	0.03	0.052	0.067	-0.03	0.001	0.074	0.546	-0.137	-0.02	0.684	-0.055	0.014	-0.231	0.261	-0.03
IP6K1 (UniProt Q92551)	0.127	-0.176	–	0	-0.253	0.028	–	0.091	-0.052	-0.113	-0.06	0.331	–	-0.045	0.094	–	-0.074	0.147	-0.174	0.119
MED25 isoform 3 (UniProt Q71SY5)	0.057	-0.051	0.027	–	-0.076	-0.203	0.096	0.018	-0.043	0.031	-0.042	-0.014	-0.045	0.104	0.083	-0.111	-0.102	-0.155	-0.079	0.036
ILRUN (UniProt Q9H6K1)	-0.079	-0.429 (active)	0.024	0.042	-0.013	–	0.016	-0.019	–	-0.029	0.116	0.023	-0.036	0.037	0.045	0.121	-0.022	-0.09	-0.132	0.049
MFSD11 (UniProt O43934)	-0.244	0.021	-0.108	0.03	–	0.021	0.017	-0.006	-0.345 (active)	0.085	0.005	–	-0.033	-0.002	-0.047	-0.015	-0.029	-0.026	0.092	-0.127
MELK (UniProt Q14680)	-0.429	-1.41 (active)	0.334	0.077	-0.009	-0.114	–	-0.003	-0.426	0.166	0.074	-0.347	–	0.125	0.06	–	0.011	0.034	-0.005	0.196
MED17 (UniProt Q9NVC6)	-0.011	-0.021	-0.008	-0.015	-0.027	0.08	0.037	–	-0.134	-0.145	0.009	-0.049	-0.021	0.109	-0.081	0.055	-0.009	0.036	-0.063	0.031
ITPRID2 (UniProt P28290)	0.01	-0.373	–	-0.109	0.078	–	-0.106	–	–	–	–	-0.299	-0.158	-0.019	-0.087	0.059	–	–	–	–
LSR isoform 3 (UniProt Q86X29)	–	-0.096	–	–	–	–	–	–	–	0.176	0.084	–	–	–	–	–	0.088	0.047	-0.207	0.114
MAP4K5 (UniProt Q9Y4K4)	–	-0.135	-0.004	-0.014	-0.084	-0.126	-0.026	-0.005	0.051	–	0.113	-0.02	-0.02	-0.08	0.082	-0.041	0.072	–	–	–
